Assay [1] deals with T1, Muscle, skeletal receptor tyrosine-protein kinase (Homo sapiens) (UniProt O15146).
T1 sequence (whole entry): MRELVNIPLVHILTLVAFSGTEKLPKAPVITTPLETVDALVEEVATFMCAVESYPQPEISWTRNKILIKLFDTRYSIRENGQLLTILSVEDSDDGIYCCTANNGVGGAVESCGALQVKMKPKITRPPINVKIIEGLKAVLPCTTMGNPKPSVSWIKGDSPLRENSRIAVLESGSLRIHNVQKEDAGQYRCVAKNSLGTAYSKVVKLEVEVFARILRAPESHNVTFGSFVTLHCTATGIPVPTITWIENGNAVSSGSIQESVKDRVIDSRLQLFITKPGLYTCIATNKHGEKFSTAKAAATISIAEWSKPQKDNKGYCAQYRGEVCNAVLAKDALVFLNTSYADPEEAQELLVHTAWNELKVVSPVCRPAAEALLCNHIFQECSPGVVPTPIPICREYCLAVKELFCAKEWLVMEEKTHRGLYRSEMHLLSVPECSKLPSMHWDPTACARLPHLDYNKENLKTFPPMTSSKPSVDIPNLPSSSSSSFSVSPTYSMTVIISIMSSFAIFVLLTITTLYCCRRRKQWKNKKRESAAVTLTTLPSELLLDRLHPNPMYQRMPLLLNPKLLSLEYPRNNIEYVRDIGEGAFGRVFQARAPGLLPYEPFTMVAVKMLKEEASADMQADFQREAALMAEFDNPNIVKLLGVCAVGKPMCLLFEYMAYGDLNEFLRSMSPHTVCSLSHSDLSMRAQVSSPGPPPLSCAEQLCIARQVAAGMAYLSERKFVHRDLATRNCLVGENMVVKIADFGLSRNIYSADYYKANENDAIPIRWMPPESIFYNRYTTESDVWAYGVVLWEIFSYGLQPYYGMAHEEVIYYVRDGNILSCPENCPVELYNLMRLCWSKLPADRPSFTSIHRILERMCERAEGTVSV
The following applies: at 1 µM.

The target of assay [2] is T1, Muscle, skeletal receptor tyrosine-protein kinase (Homo sapiens). The following applies: at 10 µM.
Assay [3] concerns the target T2, Serine/threonine-protein kinase Nek11 (Homo sapiens) (UniProt Q8NG66).
T2 sequence (whole entry): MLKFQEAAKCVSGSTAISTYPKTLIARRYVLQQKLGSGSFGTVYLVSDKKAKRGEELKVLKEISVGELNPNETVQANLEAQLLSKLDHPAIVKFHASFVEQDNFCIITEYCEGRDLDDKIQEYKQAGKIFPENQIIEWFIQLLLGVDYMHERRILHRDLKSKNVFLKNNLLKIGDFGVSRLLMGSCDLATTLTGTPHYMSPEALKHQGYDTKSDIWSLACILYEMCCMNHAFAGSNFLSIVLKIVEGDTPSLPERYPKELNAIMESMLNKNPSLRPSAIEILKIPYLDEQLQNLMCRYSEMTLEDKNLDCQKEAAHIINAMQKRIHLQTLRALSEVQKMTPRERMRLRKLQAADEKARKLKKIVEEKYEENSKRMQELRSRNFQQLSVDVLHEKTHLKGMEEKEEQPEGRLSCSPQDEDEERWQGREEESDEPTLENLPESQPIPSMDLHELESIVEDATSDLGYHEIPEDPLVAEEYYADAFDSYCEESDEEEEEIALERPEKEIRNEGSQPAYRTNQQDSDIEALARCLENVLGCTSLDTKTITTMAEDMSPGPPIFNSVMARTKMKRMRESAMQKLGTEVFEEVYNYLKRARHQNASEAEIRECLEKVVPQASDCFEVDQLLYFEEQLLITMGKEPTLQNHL
The following applies: at 1 µM.

Assay [4] deals with T2, Serine/threonine-protein kinase Nek11 (Homo sapiens). Particulars: at 10 µM.
For assay [5], the target named is T3, Serine/threonine-protein kinase Nek2 (Homo sapiens) (UniProt P51955).
T3 sequence (whole entry): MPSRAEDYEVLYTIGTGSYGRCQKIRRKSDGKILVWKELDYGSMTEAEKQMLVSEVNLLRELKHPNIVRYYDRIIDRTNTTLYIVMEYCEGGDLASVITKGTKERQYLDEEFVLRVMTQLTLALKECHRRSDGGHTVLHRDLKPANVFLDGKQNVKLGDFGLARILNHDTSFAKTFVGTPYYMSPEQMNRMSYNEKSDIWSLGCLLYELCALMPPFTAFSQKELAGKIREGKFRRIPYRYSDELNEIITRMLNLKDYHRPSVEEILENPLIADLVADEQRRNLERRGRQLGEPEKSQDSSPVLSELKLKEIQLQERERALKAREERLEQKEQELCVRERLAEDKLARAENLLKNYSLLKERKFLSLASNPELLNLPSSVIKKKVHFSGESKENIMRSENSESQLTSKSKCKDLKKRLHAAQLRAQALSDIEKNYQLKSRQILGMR
Particulars: at 1 µM.

Assay [6] concerns the target T3, Serine/threonine-protein kinase Nek2 (Homo sapiens). The following applies: at 10 µM.
The target of assay [7] is T4, Serine/threonine-protein kinase Nek3 (Homo sapiens) (UniProt P51956).
T4 sequence (whole entry): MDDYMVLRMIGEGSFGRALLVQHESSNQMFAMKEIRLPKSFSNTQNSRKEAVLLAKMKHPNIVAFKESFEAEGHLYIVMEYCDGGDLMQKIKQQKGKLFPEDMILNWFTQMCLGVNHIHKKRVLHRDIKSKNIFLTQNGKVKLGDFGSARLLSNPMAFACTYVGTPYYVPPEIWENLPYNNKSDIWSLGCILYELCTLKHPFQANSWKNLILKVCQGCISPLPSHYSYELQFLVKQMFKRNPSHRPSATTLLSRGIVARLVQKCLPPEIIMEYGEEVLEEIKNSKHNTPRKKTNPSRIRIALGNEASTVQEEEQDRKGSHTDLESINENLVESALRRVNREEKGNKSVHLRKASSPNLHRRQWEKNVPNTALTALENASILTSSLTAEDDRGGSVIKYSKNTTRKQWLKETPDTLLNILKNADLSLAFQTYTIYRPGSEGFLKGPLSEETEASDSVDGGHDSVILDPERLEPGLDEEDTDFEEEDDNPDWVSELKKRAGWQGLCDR
Particulars: at 1 µM.

Assay [8] has as its target T4, Serine/threonine-protein kinase Nek3 (Homo sapiens). The following applies: at 10 µM.
Assay [9] concerns the target Serine/threonine-protein kinase tousled-like 2 (Homo sapiens) (UniProt Q86UE8). The following applies: at 1 µM.
Assay [10] shares this target. The following applies: at 10 µM.
Assay [11] addresses T5, Testis-specific serine/threonine-protein kinase 1 (Homo sapiens) (UniProt Q9BXA7).
T5 sequence (whole entry): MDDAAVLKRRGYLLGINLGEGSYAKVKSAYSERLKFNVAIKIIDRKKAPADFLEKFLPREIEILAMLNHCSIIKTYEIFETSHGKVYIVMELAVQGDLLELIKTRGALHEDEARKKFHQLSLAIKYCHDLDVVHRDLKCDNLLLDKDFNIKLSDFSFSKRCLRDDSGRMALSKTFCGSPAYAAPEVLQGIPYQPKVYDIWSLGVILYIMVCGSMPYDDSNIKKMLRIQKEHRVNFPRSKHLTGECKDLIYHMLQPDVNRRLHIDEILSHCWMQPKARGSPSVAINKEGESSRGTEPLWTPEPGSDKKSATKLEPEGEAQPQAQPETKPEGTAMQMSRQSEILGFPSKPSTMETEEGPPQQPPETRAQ
The following applies: at 1 µM.

The target in assay [12] is T5, Testis-specific serine/threonine-protein kinase 1 (Homo sapiens). Particulars: at 10 µM.
The target of assay [13] is T6, Testis-specific serine/threonine-protein kinase 2 (Homo sapiens) (UniProt Q96PF2).
T6 sequence (whole entry): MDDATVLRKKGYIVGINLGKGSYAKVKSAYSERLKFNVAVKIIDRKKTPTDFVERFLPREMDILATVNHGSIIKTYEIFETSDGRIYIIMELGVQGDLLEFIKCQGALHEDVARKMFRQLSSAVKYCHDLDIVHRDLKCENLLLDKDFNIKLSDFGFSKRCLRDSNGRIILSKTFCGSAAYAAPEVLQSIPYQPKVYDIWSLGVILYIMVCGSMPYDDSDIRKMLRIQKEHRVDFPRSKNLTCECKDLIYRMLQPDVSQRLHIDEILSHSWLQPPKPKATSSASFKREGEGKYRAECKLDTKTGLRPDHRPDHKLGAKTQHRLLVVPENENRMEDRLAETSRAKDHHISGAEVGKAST
Particulars: at 10 µM.

Assay [14] deals with T7, Tyrosine-protein kinase Tec (Homo sapiens) (UniProt P42680).
T7 sequence (whole entry): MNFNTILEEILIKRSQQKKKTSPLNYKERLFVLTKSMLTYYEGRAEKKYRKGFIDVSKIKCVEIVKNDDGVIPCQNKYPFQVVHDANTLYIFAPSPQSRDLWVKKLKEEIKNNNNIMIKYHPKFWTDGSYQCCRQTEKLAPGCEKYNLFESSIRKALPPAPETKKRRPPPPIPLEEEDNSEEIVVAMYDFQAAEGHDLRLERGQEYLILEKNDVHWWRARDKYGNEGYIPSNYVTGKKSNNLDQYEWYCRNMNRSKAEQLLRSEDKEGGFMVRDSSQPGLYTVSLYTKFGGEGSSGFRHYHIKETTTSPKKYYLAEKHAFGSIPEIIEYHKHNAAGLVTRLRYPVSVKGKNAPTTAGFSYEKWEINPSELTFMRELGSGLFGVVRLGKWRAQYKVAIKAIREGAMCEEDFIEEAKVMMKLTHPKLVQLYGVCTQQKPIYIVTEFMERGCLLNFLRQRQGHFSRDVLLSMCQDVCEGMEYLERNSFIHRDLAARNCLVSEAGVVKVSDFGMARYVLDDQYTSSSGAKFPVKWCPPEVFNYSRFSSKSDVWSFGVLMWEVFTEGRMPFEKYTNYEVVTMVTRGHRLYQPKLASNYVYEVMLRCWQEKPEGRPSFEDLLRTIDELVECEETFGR
The following applies: at 1 µM.

Assay [15] has as its target T7, Tyrosine-protein kinase Tec (Homo sapiens). Particulars: at 10 µM.
Assay [16] deals with Angiopoietin-1 receptor (Homo sapiens) (UniProt Q02763). The following applies: at 1 µM.
Assay [17] has the same target. The following applies: at 10 µM.
In assay [18] the target is High affinity nerve growth factor receptor (Homo sapiens) (UniProt P04629). The following applies: at 1 µM.
Assay [19] shares this target. The following applies: at 10 µM.
In assay [20] the target is BDNF/NT-3 growth factors receptor (Homo sapiens) (UniProt Q16620). Particulars: at 1 µM.

Experimental findings from ChEMBL document CHEMBL2218924, “A broad activity screen in support of a chemogenomic map for kinase signalling research and drug discovery” (Biochem J, 2013) are described below.

What is called residual activity is the signal under treatment as a percentage of the control signal.

High affinity nerve growth factor receptor (Homo sapiens), sequence (P04629 33-796 limits assumed): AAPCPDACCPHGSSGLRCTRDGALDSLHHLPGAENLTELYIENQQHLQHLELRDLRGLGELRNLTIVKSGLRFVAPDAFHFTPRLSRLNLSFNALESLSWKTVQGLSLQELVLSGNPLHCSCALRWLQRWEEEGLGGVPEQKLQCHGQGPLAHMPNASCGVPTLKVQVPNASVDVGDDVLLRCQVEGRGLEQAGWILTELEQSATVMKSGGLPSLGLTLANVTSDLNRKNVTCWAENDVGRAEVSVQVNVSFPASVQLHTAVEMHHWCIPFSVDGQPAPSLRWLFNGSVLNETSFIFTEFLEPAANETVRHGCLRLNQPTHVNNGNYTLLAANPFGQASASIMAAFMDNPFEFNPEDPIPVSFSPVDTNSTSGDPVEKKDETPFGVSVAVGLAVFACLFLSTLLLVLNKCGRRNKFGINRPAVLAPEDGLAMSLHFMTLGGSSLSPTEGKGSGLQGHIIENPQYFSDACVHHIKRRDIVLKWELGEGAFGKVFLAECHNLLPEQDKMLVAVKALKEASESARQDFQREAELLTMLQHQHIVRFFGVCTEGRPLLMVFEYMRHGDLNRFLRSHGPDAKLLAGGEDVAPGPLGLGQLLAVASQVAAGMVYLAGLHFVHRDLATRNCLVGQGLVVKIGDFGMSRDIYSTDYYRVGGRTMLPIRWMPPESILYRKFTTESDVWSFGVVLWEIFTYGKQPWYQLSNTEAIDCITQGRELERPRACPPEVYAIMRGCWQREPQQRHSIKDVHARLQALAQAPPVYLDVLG
Angiopoietin-1 receptor (Homo sapiens), sequence (Q02763 whole entry): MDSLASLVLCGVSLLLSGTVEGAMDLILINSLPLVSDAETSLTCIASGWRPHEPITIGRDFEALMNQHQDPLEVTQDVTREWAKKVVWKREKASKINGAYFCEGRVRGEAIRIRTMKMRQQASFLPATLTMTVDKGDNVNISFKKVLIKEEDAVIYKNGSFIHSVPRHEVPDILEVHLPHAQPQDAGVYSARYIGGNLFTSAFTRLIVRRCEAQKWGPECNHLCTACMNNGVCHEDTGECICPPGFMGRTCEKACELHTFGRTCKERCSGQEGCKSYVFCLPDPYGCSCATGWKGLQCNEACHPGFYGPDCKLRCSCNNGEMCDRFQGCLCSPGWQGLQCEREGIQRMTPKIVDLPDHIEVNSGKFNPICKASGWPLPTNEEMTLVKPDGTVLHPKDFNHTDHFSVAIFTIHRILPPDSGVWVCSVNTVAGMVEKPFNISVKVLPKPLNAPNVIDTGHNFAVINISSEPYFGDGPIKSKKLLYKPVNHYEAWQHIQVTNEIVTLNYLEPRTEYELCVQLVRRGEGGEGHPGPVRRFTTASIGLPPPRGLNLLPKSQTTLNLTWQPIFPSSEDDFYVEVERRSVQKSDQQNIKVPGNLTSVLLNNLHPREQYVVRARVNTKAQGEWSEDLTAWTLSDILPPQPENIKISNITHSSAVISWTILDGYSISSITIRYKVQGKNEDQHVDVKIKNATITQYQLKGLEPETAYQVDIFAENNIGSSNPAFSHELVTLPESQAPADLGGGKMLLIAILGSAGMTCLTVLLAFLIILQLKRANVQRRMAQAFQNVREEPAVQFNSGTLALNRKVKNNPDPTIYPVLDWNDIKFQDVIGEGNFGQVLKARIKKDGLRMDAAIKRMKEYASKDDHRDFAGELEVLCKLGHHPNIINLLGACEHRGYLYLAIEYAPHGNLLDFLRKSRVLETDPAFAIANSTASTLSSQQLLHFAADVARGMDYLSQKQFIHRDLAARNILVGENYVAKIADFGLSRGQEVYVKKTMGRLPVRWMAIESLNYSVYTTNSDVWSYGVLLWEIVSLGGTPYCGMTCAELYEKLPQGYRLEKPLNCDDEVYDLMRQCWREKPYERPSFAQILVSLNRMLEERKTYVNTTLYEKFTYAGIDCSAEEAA
BDNF/NT-3 growth factors receptor (Homo sapiens), sequence (Q16620 32-822 limits assumed): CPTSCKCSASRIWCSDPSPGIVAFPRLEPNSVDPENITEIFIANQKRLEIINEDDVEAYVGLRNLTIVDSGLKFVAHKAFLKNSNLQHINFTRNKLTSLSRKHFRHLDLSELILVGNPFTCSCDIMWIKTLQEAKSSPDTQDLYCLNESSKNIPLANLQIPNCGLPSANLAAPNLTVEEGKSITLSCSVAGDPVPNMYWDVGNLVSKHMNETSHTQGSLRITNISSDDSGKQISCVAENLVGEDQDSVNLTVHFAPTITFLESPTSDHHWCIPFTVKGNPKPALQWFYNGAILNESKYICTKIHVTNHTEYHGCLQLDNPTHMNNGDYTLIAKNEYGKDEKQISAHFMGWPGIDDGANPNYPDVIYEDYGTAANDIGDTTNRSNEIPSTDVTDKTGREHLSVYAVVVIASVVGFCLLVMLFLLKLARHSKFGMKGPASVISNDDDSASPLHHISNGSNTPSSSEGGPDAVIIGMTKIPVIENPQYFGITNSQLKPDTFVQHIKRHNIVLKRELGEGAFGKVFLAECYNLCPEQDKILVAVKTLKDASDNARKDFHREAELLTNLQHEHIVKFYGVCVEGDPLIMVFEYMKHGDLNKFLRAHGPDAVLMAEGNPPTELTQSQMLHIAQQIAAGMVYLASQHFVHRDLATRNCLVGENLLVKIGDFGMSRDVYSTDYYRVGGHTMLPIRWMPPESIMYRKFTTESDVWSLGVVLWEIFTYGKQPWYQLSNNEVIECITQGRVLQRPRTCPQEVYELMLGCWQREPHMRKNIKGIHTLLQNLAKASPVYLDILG
Serine/threonine-protein kinase tousled-like 2 (Homo sapiens), sequence (Q86UE8 whole entry, looked up): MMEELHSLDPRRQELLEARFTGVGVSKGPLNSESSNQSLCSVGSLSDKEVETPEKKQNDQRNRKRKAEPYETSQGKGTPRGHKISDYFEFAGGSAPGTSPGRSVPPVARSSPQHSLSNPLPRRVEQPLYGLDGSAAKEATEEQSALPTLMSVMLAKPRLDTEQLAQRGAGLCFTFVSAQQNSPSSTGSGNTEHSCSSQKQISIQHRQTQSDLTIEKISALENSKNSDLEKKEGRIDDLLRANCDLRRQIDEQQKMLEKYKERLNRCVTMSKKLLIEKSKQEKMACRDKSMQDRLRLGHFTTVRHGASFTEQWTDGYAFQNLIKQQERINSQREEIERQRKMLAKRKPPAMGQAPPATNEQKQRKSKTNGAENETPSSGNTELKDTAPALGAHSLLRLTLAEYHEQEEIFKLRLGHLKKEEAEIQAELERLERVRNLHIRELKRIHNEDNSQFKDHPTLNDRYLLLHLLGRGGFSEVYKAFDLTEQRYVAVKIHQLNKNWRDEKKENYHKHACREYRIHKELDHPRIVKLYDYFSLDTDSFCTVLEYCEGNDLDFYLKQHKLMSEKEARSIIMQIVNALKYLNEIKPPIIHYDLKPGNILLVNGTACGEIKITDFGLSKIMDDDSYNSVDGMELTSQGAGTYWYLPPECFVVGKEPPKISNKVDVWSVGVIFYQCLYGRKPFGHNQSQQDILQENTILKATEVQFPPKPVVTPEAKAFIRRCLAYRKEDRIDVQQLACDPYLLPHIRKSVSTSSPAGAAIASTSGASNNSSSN

`Nc1ccc2ncnc(NCCc3ccc(Oc4ccccc4)cc3)c2c1`: the residual activity in [1] turned out to be 92%; in assay [2], 49%; in assay [3] it was 68%; in assay [4], 55%; in assay [5] it was 114%; in assay [6], 101%. Also, the residual activity in assay [7] is 81%; in assay [8], 109%; in assay [9] it was 111%; in assay [10], 100%; in assay [11], 89%; in assay [12] it was 58%. For the same molecule, the residual activity in assay [13] was 98%; in assay [14], 84%; in assay [15], 30%; in assay [16] it was 114%; in assay [17] it was 66%; in assay [18] it was 89%. Moreover, the residual activity was 56% in assay [19] and 82% in [20].
Regarding `Oc1c2ccccc2c2c3c(cccc13)N=N2`, the residual activity is 60% in assay [1]; 24% in assay [2]; 50% in assay [3]; 47% in assay [4]; 86% in [5]; 81% in assay [6]. Moreover, the residual activity in [7] worked out at 70%; in assay [8], 79%; in assay [9], 71%; in assay [10] it was 38%; in assay [11], 75%; in assay [12], 49%. For the same molecule, the residual activity in assay [13] was 86%; in assay [14], 89%; in [15], 57%; in [16], 95%; in assay [17], 63%; in [18] it was 10%. Moreover, the residual activity in assay [19] is -1%; in [20], 32%.
As for `CNc1cc2c(Nc3cccc(Br)c3)ncnc2cn1`, the residual activity was 105% in assay [1]; 93% in assay [2]; 109% in assay [3]; 103% in assay [4]; 78% in assay [5]; 109% in assay [6]. For the same molecule, the residual activity came out at 106% in assay [7]; 63% in assay [8]; 99% in assay [9]; 93% in assay [10]; 93% in assay [11]; 90% in assay [12]. In addition, the residual activity in assay [13] is 103%; in assay [14], 96%; in [15] it was 52%; in assay [16], 90%; in [17], 89%; in [18], 69%. For the same molecule, the residual activity in assay [19] turned out to be 53%; in assay [20], 64%.
